Measurements reported in PubChem BioAssay (NCI).
Compounds without any hit were thinned out: in the full panel of roughly 83,000, 20% have a hit.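 Assay: single dose, 48 h. Readout: percent growth (0 = no net growth; negative = cell death). Active: <10.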 The source made the active and inactive calls.

Key:
Experiment in all cases: NCI-60 one-dose screen, 48 h (100 = growth as untreated, 0 = no growth, -100 = all killed)
Details in all cases: 10 µM unless noted
DU-145 prostate = system: DU-145 prostate
K-562 leukemia = system: K-562 leukemia
MALME-3M melanoma = system: MALME-3M melanoma
MDA-MB-231 breast = system: MDA-MB-231 breast
RXF 393 renal = system: RXF 393 renal
SF-268 CNS = system: SF-268 CNS
SF-295 CNS = system: SF-295 CNS
SF-539 CNS = system: SF-539 CNS
UACC-257 melanoma = system: UACC-257 melanoma
M14 melanoma = system: M14 melanoma
HCT-15 colon = system: HCT-15 colon
HT29 colon = system: HT29 colon
SNB-75 CNS = system: SNB-75 CNS
SNB-19 CNS = system: SNB-19 CNS
U251 CNS = system: U251 CNS
PC-3 prostate = system: PC-3 prostate
UACC-62 melanoma = system: UACC-62 melanoma
LOX IMVI melanoma = system: LOX IMVI melanoma
SK-MEL-28 melanoma = system: SK-MEL-28 melanoma
SK-MEL-5 melanoma = system: SK-MEL-5 melanoma

Measured: growth

O=C(N/N=C/c1cc(Cl)ccc1O)c1ccccc1Nc1ccnc(C(F)(F)F)c1
active: MALME-3M melanoma -18.7% | SF-539 CNS -4.43% | UACC-62 melanoma -12%
inactive: DU-145 prostate 25.8% | K-562 leukemia 89.3% | MDA-MB-231 breast 50.4% | RXF 393 renal 58.3% | SF-268 CNS 18.3% | SF-295 CNS 28.9% | UACC-257 melanoma 42.8% | M14 melanoma 23.6% | HCT-15 colon 30.4% | HT29 colon 39.2% | SNB-75 CNS 57.6% | SNB-19 CNS 21% | U251 CNS 16.7% | PC-3 prostate 32.9% | LOX IMVI melanoma 13.2% | SK-MEL-28 melanoma 59.1%

O=C(O)COc1ccc(Cl)c(Cl)c1
inactive: DU-145 prostate 126% | K-562 leukemia 109% | MALME-3M melanoma 124% | MDA-MB-231 breast 115% | RXF 393 renal 108% | SF-268 CNS 117% | SF-295 CNS 103% | SF-539 CNS 104% | UACC-257 melanoma 104% | M14 melanoma 112% | HCT-15 colon 111% | HT29 colon 112% | SNB-75 CNS 107% | SNB-19 CNS 117% | U251 CNS 108% | PC-3 prostate 100% | SK-MEL-5 melanoma 105% | UACC-62 melanoma 104% | LOX IMVI melanoma 97.9% | SK-MEL-28 melanoma 116%

N#Cc1cccc(C2C3=C(COC3=O)N(CCO)c3cc4c(cc32)CCC4)c1 (stereo unspecified)
active: DU-145 prostate 3.87% | K-562 leukemia 8.48% | SF-295 CNS -7.01% | SF-539 CNS -10.1% | M14 melanoma 2.59% | HCT-15 colon 9.99% | HT29 colon 4.8% | SK-MEL-5 melanoma -3.37%
inactive: MALME-3M melanoma 48.2% | MDA-MB-231 breast 32.4% | RXF 393 renal 35.5% | SF-268 CNS 30.4% | UACC-257 melanoma 69.4% | SNB-75 CNS 43.8% | SNB-19 CNS 23% | U251 CNS 14.6% | PC-3 prostate 22.9% | UACC-62 melanoma 45.6% | LOX IMVI melanoma 19% | SK-MEL-28 melanoma 51.2%

CCCCNC(=O)Oc1ccc(/C(=C(/C)Cc2ccc(OC)cc2)c2ccc(OCCN3CCCCCC3)cc2)cc1
active: HT29 colon 3.69%
inactive: DU-145 prostate 91.6% | K-562 leukemia 10.3% | MALME-3M melanoma 99.5% | MDA-MB-231 breast 81.5% | RXF 393 renal 75.1% | SF-268 CNS 83.5% | SF-295 CNS 92.2% | SF-539 CNS 95.4% | UACC-257 melanoma 94.4% | M14 melanoma 91.1% | HCT-15 colon 27.8% | SNB-75 CNS 79.2% | SNB-19 CNS 85.8% | U251 CNS 62.5% | PC-3 prostate 65.5% | SK-MEL-5 melanoma 82.7% | UACC-62 melanoma 79.1% | LOX IMVI melanoma 14% | SK-MEL-28 melanoma 95%

O=S1(=O)C=C(c2ccccc2)C(c2ccccc2)=C1
inactive: MDA-MB-231 breast 11% | SF-295 CNS 73.5% | M14 melanoma 12.1% | SNB-75 CNS 50% | SNB-19 CNS 76.6% | U251 CNS 14.8% | PC-3 prostate 39.6% | SK-MEL-28 melanoma 17.9%
active: DU-145 prostate 9.89% | K-562 leukemia 4.11% | MALME-3M melanoma -32.6% | RXF 393 renal -86.8% | SF-268 CNS 3.46% | SF-539 CNS 9.24% | UACC-257 melanoma 2.35% | HCT-15 colon -6.66% | HT29 colon -34.3% | UACC-62 melanoma 5.7% | LOX IMVI melanoma -69.4%

COc1ccc2c(c1)c(-c1nc(-c3c[nH]c4ncccc34)cs1)cn2CCCN1CCOCC1
inactive: DU-145 prostate 41.5% | SF-268 CNS 43.9% | SF-539 CNS 33.6% | UACC-257 melanoma 49.9% | M14 melanoma 10% | HCT-15 colon 13.7% | SNB-75 CNS 21.4% | SNB-19 CNS 54.4% | U251 CNS 16.3% | PC-3 prostate 18.2% | SK-MEL-5 melanoma 31.6% | UACC-62 melanoma 44.1% | LOX IMVI melanoma 17%
active: K-562 leukemia -5.12% | MALME-3M melanoma 5.55% | MDA-MB-231 breast 9.85% | RXF 393 renal -9.75% | SF-295 CNS -34.4% | HT29 colon -12.9% | SK-MEL-28 melanoma -54.1%

CCc1ccc(CCC(=O)Nc2ncc(Cc3ccccc3)s2)o1
active: RXF 393 renal 2.15% | SF-539 CNS -10.1% | HT29 colon 9.07% | SNB-75 CNS 3.46%
inactive: DU-145 prostate 26.7% | K-562 leukemia 11.8% | MALME-3M melanoma 65.2% | MDA-MB-231 breast 52.5% | SF-268 CNS 61.1% | SF-295 CNS 15.1% | UACC-257 melanoma 58.9% | M14 melanoma 10.5% | HCT-15 colon 20.2% | SNB-19 CNS 52.9% | U251 CNS 27.2% | PC-3 prostate 26.7% | SK-MEL-5 melanoma 42.8% | UACC-62 melanoma 23% | LOX IMVI melanoma 42.4% | SK-MEL-28 melanoma 56.4%

Cc1c2ccncc2c(C)c2c1c1cc(CO)ccc1n2C
active: DU-145 prostate -2.14% | K-562 leukemia 6.77% | MALME-3M melanoma -1.68% | MDA-MB-231 breast -8.51% | SF-295 CNS 3.5% | UACC-257 melanoma -39.2% | M14 melanoma -22.9% | HCT-15 colon 4.02% | HT29 colon -21.1% | SNB-19 CNS 1.5% | U251 CNS -10.8% | PC-3 prostate 4.52% | SK-MEL-5 melanoma 6.31% | UACC-62 melanoma -54.2% | LOX IMVI melanoma -21% | SK-MEL-28 melanoma 5.47%
inactive: RXF 393 renal 11.9% | SF-268 CNS 14.4% | SF-539 CNS 17.2% | SNB-75 CNS 13.3%

COc1ccc(/C=C2\CN(C(=O)C(Cl)Cl)C/C(=C\c3ccc(OC)cc3)C2=O)cc1
inactive: SF-268 CNS 23.6% | UACC-257 melanoma 22.8% | SNB-75 CNS 21%
active: DU-145 prostate -11.2% | K-562 leukemia 2.32% | MALME-3M melanoma -33.9% | MDA-MB-231 breast 3.8% | RXF 393 renal -68.2% | SF-295 CNS -25.1% | SF-539 CNS -40% | M14 melanoma -39% | HCT-15 colon -14.4% | HT29 colon 5.9% | SNB-19 CNS -10.9% | U251 CNS -68.2% | PC-3 prostate -8.13% | SK-MEL-5 melanoma -41% | UACC-62 melanoma -66% | LOX IMVI melanoma -77.8% | SK-MEL-28 melanoma -12.5%

Cc1ccc(C(=O)c2ccc(CC(=O)NN3C(=O)c4ccccc4C3=O)n2C)cc1
inactive: DU-145 prostate 108% | K-562 leukemia 90.9% | MALME-3M melanoma 101% | MDA-MB-231 breast 93.9% | RXF 393 renal 102% | SF-268 CNS 95.8% | SF-295 CNS 98.6% | SF-539 CNS 97.3% | UACC-257 melanoma 100% | M14 melanoma 104% | HCT-15 colon 103% | HT29 colon 106% | SNB-75 CNS 62.9% | SNB-19 CNS 96.4% | U251 CNS 95.8% | PC-3 prostate 98.9% | SK-MEL-5 melanoma 99.8% | UACC-62 melanoma 94.2% | LOX IMVI melanoma 94.1% | SK-MEL-28 melanoma 103%

CN(CCC(=O)c1ccccc1)CCC(=O)c1ccccc1
inactive: DU-145 prostate 104% | K-562 leukemia 61.7% | MALME-3M melanoma 105% | MDA-MB-231 breast 97.3% | RXF 393 renal 97.9% | SF-268 CNS 101% | SF-295 CNS 108% | SF-539 CNS 88% | UACC-257 melanoma 98.6% | M14 melanoma 94.7% | HCT-15 colon 103% | HT29 colon 117% | SNB-75 CNS 90.4% | SNB-19 CNS 93.1% | U251 CNS 98% | PC-3 prostate 95.5% | SK-MEL-5 melanoma 96.4% | UACC-62 melanoma 77.9% | LOX IMVI melanoma 75.6% | SK-MEL-28 melanoma 103%

COc1ccc(C2=CN3CC=CC3CC2=O)cc1 (stereo unspecified)
inactive: DU-145 prostate 98.9% | K-562 leukemia 98.4% | MALME-3M melanoma 81.6% | MDA-MB-231 breast 105% | RXF 393 renal 110% | SF-268 CNS 98.2% | SF-295 CNS 93.3% | SF-539 CNS 95% | UACC-257 melanoma 92.9% | M14 melanoma 106% | HCT-15 colon 95.2% | HT29 colon 90.5% | SNB-75 CNS 90.9% | SNB-19 CNS 105% | U251 CNS 94.5% | PC-3 prostate 92.1% | UACC-62 melanoma 105% | LOX IMVI melanoma 104% | SK-MEL-28 melanoma 102%

CCN(CC)CCCN1C(=O)c2c(c(C)c3c(oc4ccc(O)cc43)c2C)C1=O
inactive: MALME-3M melanoma 87% | RXF 393 renal 61.3% | SF-268 CNS 66% | SF-295 CNS 109% | UACC-257 melanoma 102% | M14 melanoma 86.6% | SNB-75 CNS 90.4% | SNB-19 CNS 77.4% | U251 CNS 47.3% | PC-3 prostate 79.7% | UACC-62 melanoma 96% | SK-MEL-28 melanoma 81.8%
active: DU-145 prostate -58.8% | K-562 leukemia 3.9% | MDA-MB-231 breast -80.9% | SF-539 CNS 1.71% | HCT-15 colon -77.5% | HT29 colon -40.3% | LOX IMVI melanoma -95.8%

CCCCNc1cc(-c2cn[nH]c2-c2cc(C)cc(OC)c2)nc(-c2cccnc2)n1
inactive: DU-145 prostate 93.6% | K-562 leukemia 80.1% | MALME-3M melanoma 100% | MDA-MB-231 breast 69.8% | RXF 393 renal 71.9% | SF-268 CNS 98.4% | SF-295 CNS 91.5% | SF-539 CNS 81.7% | UACC-257 melanoma 110% | M14 melanoma 98.7% | HCT-15 colon 82.7% | HT29 colon 95.1% | SNB-75 CNS 76.2% | SNB-19 CNS 95.6% | U251 CNS 87.3% | PC-3 prostate 80.9% | SK-MEL-5 melanoma 77.4% | UACC-62 melanoma 80.2% | LOX IMVI melanoma 91.2% | SK-MEL-28 melanoma 96.4%
